# In the library only some 3% were active in any assay of this set; here they are far more common.
# S16 F2sN tox = toxic to S16 Pmp22-F2sN Schwann cells. S16 Pmp22-F2sN Schwann cells viability, CellTiter-Glo, 24 h. Potency, µM (series often up to 57.5 µM), usual class: cytotoxic. 43,000 compounds, 0.48% hits; note: nearly all actives have a fitted effect of over 65% in size
#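 CellTiter-Glo counter-screen, qHTS, 1536-well. Cells: S16(c9) Pmp22-F2sN, 500-1,000/well in DMEM + 10% FBS. Cpd 23 nL pin transfer, 24 h, 37C/5% CO2. Read: luminescence, CCD imager.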
# mTORC1 inh = inhibitors of mTORC1 signaling in Tsc2-/- p53-/- MEF cells; AID 493208; 44,000 compounds, 0.78% hits; Potency, µM (highest dose often 38.3 µM), most hits filed as inhibitors; Tsc2-/- p53-/- MEF, phospho-rpS6 immunofluorescence/PI, 24 h; note: nearly all actives have a fitted effect of over 50% in size
#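 Plate MEFs (Tsc2-/-, p53-/-, empty vector) in DMEM/10% FBS; after 24 h add compound, incubate 24 h at 37 degree Celsius; fix in PFA/TX-100, block, stain phospho-rpS6 and 10 uM PI; scan at 488 nm; report % positive cells.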
# OvCa metastasis = inhibitors of ovarian cancer cell adhesion and invasion in omental model; SKOV3ip1-GFP adhesion/invasion on 3D omental model, fluorescence; 46,000 compounds, 0.1% hits; Potency, µM (top dose mostly 45.8 µM), hits mostly inhibitors; note: nearly all actives have a fitted effect of over 65% in size
#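 Adhesion/invasion was scored as fixed GFP-labeled SKOV3ip1 cell counts (488/509 nm), normalized to DMSO and tomatine controls. Cancer cells in serum-free medium, with four compound doses (0.36-46 umol/L), sat 2 hr at RT then 16 hr at 37 C on a 48 hr fibroblast/mesothelial/ECM culture.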
# PMP22 txn = modulators of PMP22 gene transcription in S16 Schwann cells; S16 Pmp22-F2sN Schwann cells (luciferase reporters placed in the Pmp22 gene), FLuc/NLuc coincidence luminescence, 24 h; Potency, µM (top dose mostly 57.5 µM), hits mostly inhibitors; 43,000 compounds, 2% hits; AID 1508649; active = clear falling dose curves in both reporters; inconclusive = both reporters move, but less clearly or upward; inactive = either reporter flat; the % is the NLuc reporter signal
#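 S16(c9) Schwann cells with FLuc/NLuc coincidence reporter in the Pmp22 3' UTR; compounds pin-transferred, 24 h at 37C. Dual-luciferase read: FLuc first, then NLuc after Stop&Glo, each 10 min at room temperature.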
# p53null 32C tox = p53 null cell cytotoxicity, permissive temperature; H1299-neo p53 null cells, ATP luminescence, 24 h, 32C; Potency, µM (doses to about 46.1 µM), actives largely listed as cytotoxic; 55,000 compounds, 0.62% hits; AID 903; note: nearly all actives have a fitted effect of over 55% in size
#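 We seeded p53-null H1299-neo cells, incubated them overnight at 37C, and added compounds across a range up to 46 uM. After 24 hours at 32C, ATP reagent was applied for 20 min at room temperature and luminescence recorded.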
# p53null 39C tox = selectivity test: cytotoxicity in p53 null cells, nonpermissive temperature. H1299 p53-null (neo) cells, 39C, ATPlite viability, 24 h. Potency, µM (top dose mostly 46.1 µM), most hits filed as cytotoxic. 55,000 compounds, 0.97% hits; note: nearly all actives have a fitted effect of over 50% in size
#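 Concentration-response (up to 46 uM) was run for 24 h at the nonpermissive 39C on H1299-p53A138V or H1299-neo cells. ATP content was measured with ATPlite luminescence. AC50 values were Hill-modeled after normalizing between DMSO and 100 uM tamoxifen killing.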
# A number is an active result; - = inactive; ? = inconclusive; . = not tested or not shown; [ ] = dose if it differs, or a comment. Unless noted, calls come from the whole dose curve; as a rule, active = well fitted curve in the direction sought with a large enough effect; inconclusive = small, poorly fitted or top-dose-only effect, or another doubt; inactive = no such curve, though single readings can be large; an effect the other way counts as inactive or inconclusive.
SMILES,S16 F2sN tox,mTORC1 inh,OvCa metastasis,PMP22 txn,p53null 32C tox,p53null 39C tox
COC(=O)[C@H](CCCN=C(N)N)NS(=O)(=O)c1ccc(C)cc1,.,.,-,.,.,.
Cc1ccn2c(Nc3ccccc3C)c(-c3ccc(N4CCOCC4)cc3)nc2c1,-,-,-,-,-,-
CCC1=C[C@@H]2CN(C1)Cc1c([nH]c3ccccc13)[C@@](C(=O)OC)(c1cc3c(cc1OC)N(C)[C@@H]1[C@@](O)(C(=O)OC)[C@H](OC(C)=O)[C@]4(CC)C=CCN5CC[C@]31[C@@H]54)C2,.,.,-,.,.,.
CCN1CCc2nc3sc(C(=O)Nc4cccc(Cl)c4C)c(N)c3cc2C1,?,?,-,12µM,-,?
COc1cccc(-c2oc3ccc(C)cc3c(=O)c2O)c1,-,?,-,?,?,22µM
CCOCc1cc(CN2CCN(c3cccc(C(F)(F)F)c3)CC2)c(O)c2ncccc12,?,?,-,4.5µM,?,?
CCOC(=O)COc1ccc(F)cc1C(=O)c1ccn2nc(-c3ccc(C)cc3)cc2n1,?,-,-,-,.,.
CC(C)(O)CCc1ccc(OCc2cc(-c3cccc(OC(F)F)c3)c3ncccc3c2)cc1,.,.,-,.,.,.
C[C@@H]1C(=O)O[C@H]2CC34[C@H]5C[C@@H](C(C)(C)C)C36[C@H](OC(=O)[C@@H]6O)O[C@@]4(C(=O)O5)[C@]21O (some centres not stated),.,.,-,.,.,.
Cc1ccc(-c2cc(C(=O)NC(C)c3ccccc3)c3ccccc3n2)cc1C (configuration not stated),-,-,-,-,-,-
C#C[C@]1(O)CC[C@@H]2[C@@H]3CCc4cc(O)ccc4[C@H]3CC[C@@]21C,.,.,-,.,.,.
Cc1ccc2nc(/C(C#N)=C/c3cccc(Br)c3)[nH]c2c1,?,18.5µM,-,?,-,-
O=C(NCC1CCN(Cc2cccc(Cl)c2)CC1)Nc1ccc(F)c(Cl)c1,?,18µM,20µM,-,-,?
CC1(C)CC(O)CC(C)(C)N1[O],.,.,-,.,.,.
N#Cc1c(C(F)(F)F)cc(-c2cccs2)nc1SCC(=O)Nc1cccc(Br)c1,-,12µM,-,-,-,?
COc1ccccc1CNC(=O)CCCn1c(=O)c2cccn2c2ccccc21,-,18µM,-,?,-,-
CCCN1C(=O)C(O)(CC(=O)c2ccc(CC)cc2)c2ccccc21 (configuration not stated),-,14.7µM,-,-,-,-
CCOc1ccc(/C=C/C(=O)Nc2ccc3nc(N(CC)CC)cc(C)c3c2)cc1OC,?,13µM,?,?,-,-
COc1ccccc1NC(=O)c1oc2ccccc2c1NC(=O)c1c(F)cccc1F,-,-,-,-,-,-
Cc1cccc(NS(=O)(=O)c2ccc3[nH]c4c(c3c2)CCCCCC4)c1,?,13µM,-,?,-,-
Cc1ccc(N(CC(O)Cn2c3ccccc3c3ccccc32)S(=O)(=O)c2ccc(F)cc2)cc1 (configuration not stated),?,?,?,?,-,11.2µM
CCn1c(=NC(=O)c2ccc3c(c2)OCCO3)sc2c(C)ccc(OC)c21,-,-,-,9.2µM,-,?
Cc1ccc(Cl)cc1N1CCN(CCNC(=O)Nc2ccc(Cl)cc2)CC1,?,-,?,?,?,20µM
O=C(c1ccc(C=Cc2n[nH]c3ccccc23)cc1)N1CCNCC1,.,.,-,.,.,.
CC(C)(N)C(=O)N[C@H](COCc1ccccc1)C(=O)N1CCC2(CC1)CN(S(C)(=O)=O)c1ccccc12,.,.,-,.,.,.
SMILES,S16 F2sN tox,mTORC1 inh,OvCa metastasis,PMP22 txn,p53null 32C tox,p53null 39C tox
O=C(C=Cc1ccc(O)cc1)c1ccc(O)cc1O,.,.,-,.,.,.
CCOC(=O)c1cc2c(=O)n3ccccc3nc2n(Cc2ccco2)c1=NC(=O)c1c(F)cccc1Cl,?,-,-,15µM,-,-
CN(Cc1ccccc1)C(=O)c1cccc(NC(=O)c2nsc3ccccc23)c1,-,-,-,?,?,14µM
CNC(=O)c1cc(COc2nnc(Nc3ccc(Cl)cc3)c3ccoc23)ccn1,.,.,-,.,.,.
COc1ccc(S(=O)(=O)Nc2ccc3oc4c(c3c2)CCCC4)cc1,-,?,-,-,-,22µM
Cc1ccc(Nc2c3c(nc4nncn24)CCC3)cc1,-,-,-,?,-,-
CC(C)S(=O)(=O)c1oc(-c2cccs2)nc1S(=O)(=O)c1ccc(F)cc1,3.2µM,0.58µM,?,1.7µM,?,-
N#Cc1ccc(OC(=O)c2cc(-c3ccc4c(c3)OCCO4)on2)cc1,-,-,-,-,?,?
COC(=O)N/N=C/c1c(C)nn(-c2cccc(Cl)c2)c1Cl,.,.,.,.,-,.
CCN(CC)CCOC(=O)c1ccc(NC(=O)CSc2cc(=O)n(CC)c3ccccc23)cc1,?,-,-,?,-,2.51µM
CSc1ccc(CCNC(=O)CCCn2c(=O)c3cccn3c3ccccc32)cc1,-,?,-,-,-,13µM
CCS(=O)(=O)c1ncc(Cl)c(C(=O)N(Cc2ccccc2)Cc2ccco2)n1,3.55µM,3.29µM,-,3.18µM,?,?
COc1ccc(S(=O)(=O)N(C(=O)c2ccncc2)c2ccc3oc4c(c3c2)CCCC4)cc1,.,.,.,.,-,.
CC[C@H](Nc1ncnc2nc[nH]c12)c1nc2cccc(F)c2c(=O)n1-c1ccccc1,.,.,-,.,.,.
Cc1ccc(O)c(NC(=O)c2cc(-c3ccccc3O)no2)c1,-,?,-,-,-,-
CCC1=Nc2cc(C(=O)NC3CCC(C)CC3)ccc2Sc2ccc(C)cc21 (configuration not stated),-,?,-,5.7µM,-,-
CCCS(=O)(=O)c1ncc(Cl)c(C(=O)N2CCN(c3ccc(OC)cc3)CC2)n1,5µM,?,-,6µM,?,-
CCCNC(=O)[C@H]1O[C@H]1C(=O)N[C@H](C(=O)N1CCC[C@@H]1C(=O)OC)C(C)CC (some centres not stated),.,.,-,.,.,.
CC(C)(C)[C@H](NC(=O)c1ccc(N)c(Cl)c1)C(=O)N1CCC[C@@H]1C(=O)N[C@H](C#N)CC(=O)O,.,.,-[3.51 µM],.,.,.
CCS(=O)(=O)c1ncc(Cl)c(C(=O)Nc2ccc(S(=O)(=O)N(C)c3ccccc3)cc2)n1,4.5µM,0.41µM,-,1µM,-,?
Cc1ccc(NC(=O)CSc2[nH]c(=O)ncc2C)cc1,-,-,-,-,11µM,13µM
CC(C)OCCCN1C(=O)c2[nH]nc(-c3ccccc3O)c2C1c1ccc(OCc2ccccc2)cc1 (configuration not stated),?,?,?,?,-,13µM
O=C(Nc1cccc(Cl)c1)c1cnc[nH]1,-,-,-,-,-[9.22 µM],-
Cc1ccc(-c2cn3ccc(C)cc3n2)cc1,-,-,-,?,0.63µM,0.79µM
C#CCn1c(=NC(=O)c2ccc3c(c2)OCCO3)sc2cc(OC)c(OC)cc21,-,-,-,?,-,-
Cc1cc(Br)ccc1NC(=O)C1CCCN(S(=O)(=O)c2cccc3nonc23)C1 (configuration not stated),-,-,-,?,-,-
COc1ccc(OC(=O)c2cc(-c3ccc4c(c3)OCCO4)on2)cc1,-,-,-,-,13µM,?
N=c1n(CCO)c2ccccc2n1CCOc1ccc(F)cc1,.,?,-,.,-,-
